For seven sequences, binding signal results are on record in PMC4081100, “A DNA-binding-site landscape and regulatory network analysis for NAC transcription factors in Arabidopsis thaliana”.

Assay in all cases: universal protein binding microarray (PBM); transcription factors of Arabidopsis thaliana; high values mean tight binding
One experiment deals with T1, GST-ANAC092(1-176) (Arabidopsis thaliana, UniProt Q9FKA0 1-176).
T1 sequence: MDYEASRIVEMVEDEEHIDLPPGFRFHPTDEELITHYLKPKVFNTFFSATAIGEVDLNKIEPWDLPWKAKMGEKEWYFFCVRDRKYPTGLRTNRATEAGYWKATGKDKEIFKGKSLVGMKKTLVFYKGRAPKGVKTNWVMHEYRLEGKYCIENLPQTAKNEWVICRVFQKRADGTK
The note with it: protein: recombinant; tags: GST; chain copies: 2; dsDNA, one strand shown. Put shortly:
(§1)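 Protein amounts were determined by A280 or anti-GST western blot after glutathione–Sepharose 4B purification of GST-tagged proteins induced in cells, with zinc acetate included for zinc-finger proteins. Duplicate runs at 200 to 500 nM final were done on custom all-10-mer Agilent 4 × 180K arrays made double-stranded by primer extension. The normalised enrichment score (E-score) over gapped and ungapped 8-mers is the measure of binding.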

Another experiment has as its target T2, GST-ANAC019 NAC domain (Arabidopsis thaliana, UniProt Q9C932 14-162).
T2 sequence: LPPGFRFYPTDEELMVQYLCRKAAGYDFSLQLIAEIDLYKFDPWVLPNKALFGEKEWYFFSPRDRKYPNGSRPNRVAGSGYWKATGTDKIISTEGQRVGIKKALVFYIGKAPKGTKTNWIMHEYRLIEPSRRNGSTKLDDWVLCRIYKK
As to conditions: protein: recombinant; tags: GST; chain copies: 2; dsDNA, one strand shown. A digest of the protocol: as §1

For the next experiment, the target named is T3, GST-ANAC055(1-171) (Arabidopsis thaliana, UniProt Q9LDY8 1-171).
T3 sequence: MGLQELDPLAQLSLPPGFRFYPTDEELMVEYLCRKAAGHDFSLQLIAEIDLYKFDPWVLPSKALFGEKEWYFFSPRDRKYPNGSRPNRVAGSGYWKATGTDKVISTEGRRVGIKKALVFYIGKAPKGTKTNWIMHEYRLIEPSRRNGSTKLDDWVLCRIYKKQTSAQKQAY
The note with it: protein: recombinant; tags: GST; chain copies: 2; dsDNA, one strand shown. Put shortly:
as §1

Another experiment deals with T4, GST-ATAF1 NAC domain (Arabidopsis thaliana, UniProt Q39013 7-158).
T4 sequence: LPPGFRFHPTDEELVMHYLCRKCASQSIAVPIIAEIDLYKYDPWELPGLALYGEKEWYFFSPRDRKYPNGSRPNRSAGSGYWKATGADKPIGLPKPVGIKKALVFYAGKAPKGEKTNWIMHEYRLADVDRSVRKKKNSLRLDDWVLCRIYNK
The note with it: protein: recombinant; tags: GST; chain copies: 2; dsDNA, one strand shown. Put shortly:
as §1

Experiment [1] has as its target T5, GST-ANAC092(1-285) full length (Arabidopsis thaliana, UniProt Q9FKA0 1-285).
T5 sequence: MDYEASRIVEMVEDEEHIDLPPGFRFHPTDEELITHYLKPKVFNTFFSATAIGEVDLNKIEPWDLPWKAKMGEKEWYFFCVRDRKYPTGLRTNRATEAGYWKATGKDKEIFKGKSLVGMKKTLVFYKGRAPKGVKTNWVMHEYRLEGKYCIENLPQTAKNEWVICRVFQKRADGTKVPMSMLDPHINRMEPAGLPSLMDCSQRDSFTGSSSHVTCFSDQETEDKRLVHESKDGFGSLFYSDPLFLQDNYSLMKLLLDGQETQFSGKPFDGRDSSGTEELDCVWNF
The note with it: protein: recombinant; tags: GST; chain copies: 2; dsDNA, one strand shown. A digest of the protocol: as §1

Another experiment addresses T6, GST-NAP(1-166) (Arabidopsis thaliana, UniProt O49255 1-166).
T6 sequence: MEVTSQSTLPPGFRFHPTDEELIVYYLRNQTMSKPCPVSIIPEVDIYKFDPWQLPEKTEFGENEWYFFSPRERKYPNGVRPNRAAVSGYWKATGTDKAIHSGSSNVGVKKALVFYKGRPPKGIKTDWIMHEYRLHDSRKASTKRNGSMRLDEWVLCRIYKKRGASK
As to conditions: protein: recombinant; tags: GST; chain copies: 2; dsDNA, one strand shown. A digest of the protocol:
as §1

A further experiment deals with T7, GST-NST2(1-184) (Arabidopsis thaliana, UniProt Q9M274 1-184).
T7 sequence: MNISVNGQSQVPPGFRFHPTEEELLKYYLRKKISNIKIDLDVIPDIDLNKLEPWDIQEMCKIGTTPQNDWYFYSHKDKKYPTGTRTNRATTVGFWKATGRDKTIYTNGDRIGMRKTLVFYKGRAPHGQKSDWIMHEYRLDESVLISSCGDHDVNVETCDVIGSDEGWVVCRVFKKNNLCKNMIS
As to conditions: protein: recombinant; tags: GST; chain copies: 2; dsDNA, one strand shown. A digest of the protocol: as §1

The target of another experiment is T8, GST-NTL8 NAC domain (Arabidopsis thaliana, UniProt Q9XIN7 14-156).
T8 sequence: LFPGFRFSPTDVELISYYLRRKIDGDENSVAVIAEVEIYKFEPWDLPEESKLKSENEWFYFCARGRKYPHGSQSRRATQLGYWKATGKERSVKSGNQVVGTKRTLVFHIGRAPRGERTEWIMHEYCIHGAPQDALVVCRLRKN
The note with it: protein: recombinant; tags: GST; chain copies: 2; dsDNA, one strand shown. Put shortly: as §1

The next experiment addresses T9, GST-SND1(1-203) (Arabidopsis thaliana, UniProt Q9LPI7 1-203).
T9 sequence: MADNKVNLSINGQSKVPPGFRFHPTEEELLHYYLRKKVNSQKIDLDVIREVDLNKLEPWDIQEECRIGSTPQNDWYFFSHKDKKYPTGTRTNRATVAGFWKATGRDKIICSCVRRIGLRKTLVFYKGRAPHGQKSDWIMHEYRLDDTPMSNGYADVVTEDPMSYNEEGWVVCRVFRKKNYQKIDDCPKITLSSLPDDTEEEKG
The note with it: protein: recombinant; tags: GST; chain copies: 2; dsDNA, one strand shown. A digest of the protocol:
as §1

In the next experiment the target is T10, GST-VND3 NAC domain (Arabidopsis thaliana, UniProt Q9FH59 12-162).
T10 sequence: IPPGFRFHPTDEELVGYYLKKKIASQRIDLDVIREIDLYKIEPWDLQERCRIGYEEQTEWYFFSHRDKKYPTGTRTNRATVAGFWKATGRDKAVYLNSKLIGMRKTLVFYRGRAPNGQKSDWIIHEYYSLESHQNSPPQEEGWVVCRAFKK
The note with it: protein: recombinant; tags: GST; chain copies: 2; dsDNA, one strand shown. Put shortly:
as §1

The target in another experiment is T11, GST-VND7 NAC domain (Arabidopsis thaliana, UniProt Q9C8W9 9-158).
T11 sequence: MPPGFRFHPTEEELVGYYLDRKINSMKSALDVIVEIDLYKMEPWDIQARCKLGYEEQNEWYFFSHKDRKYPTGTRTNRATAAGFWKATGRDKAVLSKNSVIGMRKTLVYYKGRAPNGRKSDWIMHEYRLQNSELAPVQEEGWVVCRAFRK
As to conditions: protein: recombinant; tags: GST; chain copies: 2; dsDNA, one strand shown. Put shortly: as §1

Another experiment addresses GST-NTL6(1-168) (Arabidopsis thaliana, UniProt Q9SCK6 1-168). The note with it: protein: recombinant; tags: GST; chain copies: 2; dsDNA, one strand shown. Put shortly: as §1
The target in the next experiment is GST-WRKY1(266-371) (Arabidopsis thaliana, UniProt Q9SI37 266-371). The note with it: protein: recombinant; tags: GST; dsDNA, one strand shown. A digest of the protocol:
as §1

Chain of GST-NTL6(1-168) (Q9SCK6 1-168): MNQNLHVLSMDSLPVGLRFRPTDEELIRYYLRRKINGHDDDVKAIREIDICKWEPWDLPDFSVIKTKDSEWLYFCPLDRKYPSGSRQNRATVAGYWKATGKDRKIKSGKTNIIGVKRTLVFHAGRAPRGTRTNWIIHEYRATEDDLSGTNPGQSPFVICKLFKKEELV
Chain of GST-WRKY1(266-371) (Q9SI37 266-371): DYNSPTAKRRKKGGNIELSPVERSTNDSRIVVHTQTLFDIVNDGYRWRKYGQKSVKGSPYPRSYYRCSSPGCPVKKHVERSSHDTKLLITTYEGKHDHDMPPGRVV

Turning to CACGCCAA, the binding signal in the experiment with GST-ANAC092(1-176) turned out to be 0.443 E-score; in the experiment with GST-ANAC019 NAC domain, 0.185 E-score; with GST-ANAC055(1-171), 0.159 E-score; in the experiment with GST-ATAF1 NAC domain, 0.16 E-score; in experiment [1] it was 0.451 E-score; with GST-NAP(1-166), 0.114 E-score. Also, the binding signal was determined as 0.3 E-score with GST-NST2(1-184); 0.0657 E-score with GST-NTL8 NAC domain; 0.334 E-score with GST-SND1(1-203); 0.0966 E-score in the experiment with GST-VND3 NAC domain; 0.114 E-score in the experiment with GST-VND7 NAC domain.

GGACGCAA: the binding signal with GST-ANAC092(1-176) was 0.411 E-score; with GST-ANAC019 NAC domain, 0.155 E-score; with GST-ANAC055(1-171), 0.0669 E-score; with GST-ATAF1 NAC domain, 0.0919 E-score; in experiment [1] it was 0.437 E-score; with GST-NAP(1-166), 0.303 E-score. Further, the binding signal with GST-NST2(1-184) was found to be 0.107 E-score; in the experiment with GST-SND1(1-203), 0.25 E-score; with GST-VND3 NAC domain, 0.0908 E-score; in the experiment with GST-VND7 NAC domain it was 0.0578 E-score.

As for GCACGGAA, the binding signal with GST-ANAC092(1-176) worked out at 0.388 E-score; with GST-ANAC019 NAC domain it was 0.472 E-score; with GST-ANAC055(1-171), 0.457 E-score; in the experiment with GST-ATAF1 NAC domain, 0.357 E-score; in experiment [1], 0.413 E-score; with GST-NAP(1-166), 0.437 E-score. Moreover, the binding signal with GST-NST2(1-184) worked out at 0.2 E-score; with GST-NTL8 NAC domain, 0.193 E-score; in the experiment with GST-SND1(1-203), 0.156 E-score; with GST-VND3 NAC domain, 0.402 E-score; with GST-VND7 NAC domain, 0.453 E-score.

With ATTGCGTA, the binding signal with GST-ANAC092(1-176) was found to be 0.482 E-score; with GST-ANAC019 NAC domain it was 0.375 E-score; with GST-ANAC055(1-171), 0.333 E-score; in the experiment with GST-ATAF1 NAC domain, 0.32 E-score; in experiment [1], 0.485 E-score; in the experiment with GST-NAP(1-166), 0.423 E-score. Besides, the binding signal is 0.409 E-score with GST-NST2(1-184); 0.0931 E-score with GST-NTL8 NAC domain; 0.491 E-score in the experiment with GST-SND1(1-203); 0.444 E-score with GST-VND3 NAC domain; 0.453 E-score with GST-VND7 NAC domain.

For CACGGAAC, the binding signal came out at 0.397 E-score in the experiment with GST-ANAC092(1-176); 0.48 E-score with GST-ANAC019 NAC domain; 0.466 E-score in the experiment with GST-ANAC055(1-171); 0.397 E-score in the experiment with GST-ATAF1 NAC domain; 0.425 E-score in experiment [1]; 0.414 E-score with GST-NAP(1-166). Also, the binding signal stood at 0.175 E-score with GST-NST2(1-184); 0.127 E-score with GST-NTL8 NAC domain; 0.0702 E-score with GST-SND1(1-203); 0.446 E-score in the experiment with GST-VND3 NAC domain; 0.478 E-score with GST-VND7 NAC domain.

For TTAAGGAA, the binding signal with GST-ANAC092(1-176) is 0.11 E-score; in the experiment with GST-NTL6(1-168), 0.48 E-score; with GST-ANAC055(1-171), 0.0521 E-score; in the experiment with GST-ATAF1 NAC domain, 0.0827 E-score; in [1] it was 0.131 E-score; with GST-NST2(1-184), 0.139 E-score. Besides, the binding signal is 0.293 E-score in the experiment with GST-NTL8 NAC domain, 0.39 E-score in the experiment with GST-SND1(1-203), 0.24 E-score with GST-VND3 NAC domain and 0.0668 E-score in the experiment with GST-WRKY1(266-371).

Consider AATGCGTA, for which the binding signal with GST-ANAC092(1-176) is 0.371 E-score; with GST-ANAC055(1-171), 0.0991 E-score; with GST-ATAF1 NAC domain, 0.142 E-score; in experiment [1] it was 0.387 E-score; in the experiment with GST-NAP(1-166) it was 0.183 E-score; in the experiment with GST-NST2(1-184), 0.212 E-score. In addition, the results for the binding signal with GST-SND1(1-203), with GST-VND3 NAC domain and with GST-VND7 NAC domain were 0.414 E-score, 0.148 E-score and 0.118 E-score, respectively.
